ssDAF12 agonist: S. stercoralis DAF-12 activation, primary screen. HEK293 ssDAF-12/GRIP1 lit1-tk-luc reporter, luminescence; % of 3 µM dafachronic acid response. activation, % at 6.8 µM. actives 1% (n = 370,000);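 active = activation above the mean over all tested compounds plus 3 SD, cut at about 0.9% in these data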;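 also: 0% = DMSO-only wells and 100% = 3 µM delta7-dafachronic acid wells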
DAX1 inh-1: NR0B1 (DAX1) inhibition. actives 0.99% (n = 340,000). P51843. inhibition, % at 6.75 µM. AID 504766. HEK293 Gal4-DAX1 luciferase reporter, luminescence;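 active = inhibition above the mean over all tested compounds plus 3 SD, cut at about 4.2% in these data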;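 also: 0% = DAX1-transfected cells with DMSO and 100% = empty-vector control cells with DMSO; inhibition shows as a rise in luminescence from relieved DAX1 repression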
hcDAF12 agonist: H. contortus DAF-12 activation, primary screen; HEK293 hcDAF-12 lit1-tk-luc reporter, luminescence; 0% DMSO, 100% Δ7-dafachronic acid; activation, % at 6.8 µM; actives 1.4% (n = 370,000); AID 652067;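 active = activation above the mean of all tested compounds plus 3 SD, cut at about 5.5% in these data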;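 also: 100% = response to 3 µM Δ7-dafachronic acid high control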
hgDAF12 agonist: activates the H. glycines DAF-12 receptor ligand-binding domain. HEK293 GAL4-hgDAF12 UAS-luciferase reporter, agonist luminescence; normalized to butyrate control. actives 1.8% (n = 370,000). activation, % at 6.8 µM;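 active = activation above a cutoff set at the mean of all screened compounds plus 3 SD, cut at about 10% in these data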;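 also: 0% = DMSO wells and 100% = sodium butyrate wells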
DAX1 inh-2: inhibitors of DAX1 repression of SF-1 activated StAR promoter. AID 652010. actives 1.1% (n = 370,000). HEK293T StAR-luciferase reporter, SF-1/DAX-1 repression relief. inhibition, % at 6.8 µM;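 active = inhibition above the mean over all tested compounds plus 3 SD, cut at about 3.6% in these data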;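 also: 0% = DAX-1 cells with DMSO and 100% = cells lacking DAX-1 with DMSO; higher inhibition means more luminescence from relief of DAX-1 repression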
hgDAF12 ag: confirmation of H. glycines DAF-12 agonists; HEK293 GAL4-hgDAF12 luciferase reporter, agonist mode; percent of butyrate response; activation, % at 6.8 µM; shares compounds with hgDAF12 agonist; actives 80% (n = 3,300);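 active = mean activation over triplicate wells above the hit cutoff derived from the earlier primary screen, cut at about 11% in these data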;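 also: 0% = DMSO low control and 100% = 2 mM sodium butyrate high control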
LXR ag 2: counter-screen for DAF-12 agonists: agonists of human LXR-beta | shares compounds with hgDAF12 agonist | HEK293 Gal4-LXR luciferase reporter, 24 h | activation, % at 6.8 µM | 3,300 tested, under 10 active;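 active = mean activation of the triplicate above a set limit carried over from the primary screen, none filed active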
Target sequence (P55055 whole entry, looked up, the tested form may be a part): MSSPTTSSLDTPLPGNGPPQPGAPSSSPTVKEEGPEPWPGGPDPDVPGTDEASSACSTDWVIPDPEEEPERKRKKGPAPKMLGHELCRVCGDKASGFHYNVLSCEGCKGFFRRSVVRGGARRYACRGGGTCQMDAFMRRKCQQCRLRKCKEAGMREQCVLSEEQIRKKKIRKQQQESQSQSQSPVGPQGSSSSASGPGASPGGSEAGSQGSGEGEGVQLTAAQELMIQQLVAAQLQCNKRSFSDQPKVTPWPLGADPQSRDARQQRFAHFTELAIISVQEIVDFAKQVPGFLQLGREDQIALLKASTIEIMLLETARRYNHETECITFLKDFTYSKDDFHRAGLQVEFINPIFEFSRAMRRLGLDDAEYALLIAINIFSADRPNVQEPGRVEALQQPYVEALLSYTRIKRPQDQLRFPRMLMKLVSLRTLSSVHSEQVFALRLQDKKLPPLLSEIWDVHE
* hit, by the source's call; x = not tested or not shown. Compounds with a hit are over-represented: about 4.1% of the library has one in this group of screens.

SMILES	ssDAF12 agonist	DAX1 inh-1	hcDAF12 agonist	hgDAF12 agonist	DAX1 inh-2	hgDAF12 ag	LXR ag 2
COc1ccc(-c2cn3nc(SCC(=O)NC4CCCCC4)ccc3n2)cc1	0	2	4	15*	2	15*	1
CC(C)(C)c1ccc(NC(=O)Nc2ccc(F)cc2)cc1	0	x	3	15*	3.6*	15*	1
O=C(Oc1ccc2ccc(O)cc2c1)c1ccccc1Cl	0	2	4	14*	1	7	0
CCOC1=C2CN(S(=O)(=O)c3ccc(C)cc3)[C@H](c3cccc(Cl)c3)C[C@@H]2N(S(=O)(=O)c2ccccc2[N+](=O)[O-])[C@H](c2ccccc2)C1	-1	x	1	-3	0	x	x
O=C(CNS(=O)(=O)c1ccccc1)N1CCN(c2ncccn2)CC1	0	x	-1	1	0	x	x
COC(=O)Nc1ccc(OCc2ccccc2)cc1	-1	2	1	6	2	x	x
CCOc1ccc(/C=N/N(C)c2ccccc2)cc1OC	-1	3	4	14*	3	16*	1
COc1ccc(Nc2nc(N)nc(CSC(=S)N3CCCCC3)n2)cc1	-1	4	0	8	0	x	x
Cc1ccnc(NC(=O)c2cc3ccccc3o2)c1	-1	-3	4	0	2	x	x
Cc1cc(C)cc(N(CC(=O)NC2CCC(C)CC2)S(=O)(=O)c2ccc(Cl)s2)c1 (stereo unspecified)	0	x	-2	6	0	x	x
Cc1ccccc1NC(=O)OCCN1CCCC12CCC(c1ccccc1)CC2 (stereo unspecified)	-2	x	-1	-2	x	x	x
NC(=S)N1OC[C@@H]2COc3ccc4ccccc4c3[C@@H]21	-1	1	3	21*	-1	8	0
N#Cc1c(N)nc(N)nc1Nc1ccc(Br)cc1	0	3	4	17*	2	18*	1
Cc1c(C(=O)Nc2cccnc2)oc2ccc(Br)cc12	1.7*	4	5	14*	1	14*	1
CCCCc1cc(=O)oc2cc(C)cc(OCC(=O)NCc3ccccn3)c12	-1	-1	0	-2	-3	x	x
Cc1ccc(C(=O)c2ccc(C)cc2)cc1	-1	0	1	5	0	x	x
COc1cc(CC(=O)C(=O)O)oc(=O)c1	-1	1	-1	1	2	x	x
Cc1ccc2nc(NC(=O)C3CC3C)sc2c1 (stereo unspecified)	0	1	5	14*	1	12*	1
COc1cccc(/C=N/n2cnc3ccccc32)c1OC	0	2	4	14*	3	14*	1
O=C(CNC(=O)c1ccccc1)NCC(O)c1ccc([N+](=O)[O-])cc1 (stereo unspecified)	-1	-2	0	3	0	x	x
COc1ccc(C(=O)NCCSC2CCCCC2)cc1	0	0	3	16*	2	11*	0
Fc1ccccc1-c1nc2ccccc2[nH]1	-1	4.9*	2	15*	3	12*	1
CCCCN(C(=O)CSCC(=O)Nc1ccc(C)cc1)c1c(N)n(CC(C)C)c(=O)[nH]c1=O	-1	0	2	4	2	x	x
COC(=O)[C@]12C[C@H](CC(=O)NCc3cccc(C(F)(F)F)c3)C(=O)N(Cc3ccc(Cl)cc3Cl)C1=C[C@H](C(C)(C)C)O[C@@H]2C	-1	x	-3	1	-1	x	x
COc1ccc(/C=C/c2nc3ccccc3n2Cc2ccccc2OC)cc1	0	3	5	16*	4.4*	12*	1
SMILES	ssDAF12 agonist	DAX1 inh-1	hcDAF12 agonist	hgDAF12 agonist	DAX1 inh-2	hgDAF12 ag	LXR ag 2
O=C(NNC(=S)Nc1ccccc1)c1ccc(O)cc1	0	6.0*	2	15*	3	12*	1
C/C(CC(=O)Nc1c(C)cc(C)cc1C)=N\NC(=O)OC(C)(C)C	0	3	1	13*	1	1	0
O=C(Nc1ccc(Cl)cn1)C1COc2ccccc2O1 (stereo unspecified)	1	3	6.0*	14*	4	11*	0
O=C(CCCc1ccncc1)c1ccccc1	0	3	1	13*	1	9	0
CCOC(=O)c1ccc(N2Cc3ccccc3C2=NC(=O)c2cccs2)cc1	-1	0	-1	1	2	x	x
O=C(COc1ccc2cc(Br)ccc2c1Br)N1CCOCC1	-1	1	-2	1	1	x	x
COc1cccc(CNC(=O)c2cc(S(=O)(=O)N3CCCCC3)ccc2C)c1	-1	0	-2	0	1	x	x
c1ccc(Cc2nnc(-c3ccccc3)o2)cc1	0	4	2	14*	0	10	0
Cc1ccccc1OC1CCN(C(=O)C2CCC(=O)N(C3CCCC3)C2)CC1 (stereo unspecified)	-1	0	-3	-4	0	x	x
COc1ccc(CSc2nnnn2-c2ccccc2)cc1	-1	1	-1	-1	-1	x	x
Cc1csc2nc(CSc3nc4ccccc4o3)cn12	0	1	0	13*	1	8	0
Cc1ccccc1Nc1nc2ccccc2s1	0	6.2*	6.2*	17*	2	18*	1
Cc1nc2ccc(S(=O)(=O)Nc3cc(-c4nc5cccnc5s4)ccc3C)cc2s1	0	1	5	17*	3	10	0
Cc1cccc(NC(=O)C2COc3ccccc3O2)n1 (stereo unspecified)	-1	0	-2	1	0	x	x
CCc1c(-c2ccc(F)cc2F)ncn1CCc1ccccc1OC	-2	x	-2	-1	0	x	x
Cc1ccc(Nc2ncnc(N)n2)cc1	-1	0	2	19*	0	5	0
NNC(=O)c1cccc(COc2ccc(Br)cc2)c1	-1	-4	4	19*	3.7*	22*	1
O=C(NCCc1ccccc1F)c1ccc(Sc2ccccc2Cl)c([N+](=O)[O-])c1	-1	x	0	2	0	x	x

Screening data deposited in PubChem BioAssay by The Scripps Research Institute Molecular Screening Center.
